# In PubChem BioAssay (NCATS):
# Where “and” joins values, the source holds several entries; their conditions need not be identical. Identical values can stand only once. Results filed as inconclusive are left out. Entries that show only a call come without a potency. Calls of active or inactive are those of the source. The call rests on the fitted dose curve.
# Assays:
# [1] = Cytotoxicity counterscreen for inhibitors of SARS-CoV-2 cell entry (AID 1645845); conditions: cell viability (SARS-CoV-2 entry assay cells); series mostly up to 57.1 µM; further: nearly all actives have a fitted effect of over 50% in size
# Summary of the method: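 48 h compound treatment (after 1 h preincubation), HEK293-ACE2 cells, 37 C/5% CO2; ATP luminescence endpoint; normalized to cell wells and media blanks.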
# [2] = Primary qHTS to identify inhibitors of SARS-CoV-2 cell entry (AID 1645846); conditions: SARS-CoV-2 pseudovirus cell entry assay, luminescence; activity change, negative = inhibition: at 57.1 µM (top of the series) unless noted; series mostly up to 57.1 µM; further: nearly all actives have a fitted effect of over 45% in size; further: potency means the concentration at half of the fitted maximal effect
# Summary of the method: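 Entry measured by luciferase signal 48 h after adding SARS-CoV-2-S pseudotyped MLV particles to HEK293-ACE2 cells preincubated 1 h with compounds. Normalisation: bald particles and spike particles.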
structure (smiles),measurement,setting,value
Cc1ccc(C(C)OC(=O)C2(C)CCC(C(=O)O)C2(C)C)cc1 (stereo not given),Potency,[1],inactive
same,"activity change, negative = inhibition",[2],-10.3%
CN(C)CCC(c1ccccc1)c1ccccn1 (stereo not given),Potency,[1],inactive
same,"activity change, negative = inhibition",[2],-4.85%
NC(N)=N/N=C/c1c(Cl)cccc1Cl,Potency,[1],inactive
same,"activity change, negative = inhibition",[2],-25.8%
O=C(O)CCC(=O)c1ccc(-c2ccccc2)cc1,Potency,[1],inactive
same,Potency,[2],inactive
CC(=O)Oc1c(C)c(C)c2c(c1C)CC[C@@](C)(CCC[C@H](C)CCC[C@H](C)CCCC(C)C)O2,Potency,[1],inactive
same,Potency,[2],inactive
C/C(=C(\CCOP(=O)(O)O)SC(=O)c1ccccc1)N(C=O)Cc1cnc(C)nc1N,"activity change, negative = cytotoxicity",[1],0.654% [at 5.25 µM] (inactive)
same,outcome,[2],inactive [at 5.25 µM]
CCCCNc1ccc(C(=O)OCCN(C)C)cc1,Potency,[1],inactive
same,Potency,[2],inactive
CSc1ccc(C(=O)c2[nH]c(=O)[nH]c2C)cc1,Potency,[1],inactive
same,Potency,[2],inactive
C[N+]1(CC2COC(c3ccccc3)(c3ccccc3)O2)CCCCC1 (stereo not given),Potency,[1],inactive
same,"activity change, negative = inhibition",[2],1.26% [at 27.1 µM]
CC(=O)OCC1=C(C(=O)O)N2C(=O)[C@@H](NC(=O)CSc3ccncc3)[C@H]2SC1,Potency,[1],inactive
same,Potency,[2],inactive
FC(F)(F)C(F)(F)C(F)(F)C(F)(F)C(F)(F)C(F)(F)C(F)(F)C(F)(F)Br,Potency,[1],inactive
same,"activity change, negative = inhibition",[2],-12.9%
CCCCC1(COC(=O)CCC(=O)O)C(=O)N(c2ccccc2)N(c2ccccc2)C1=O,Potency,[1],inactive
same,Potency,[2],inactive
OC(CCCN1CCCCC1)(c1ccccc1)c1ccccc1,Potency,[1],inactive
same,"activity change, negative = inhibition",[2],-24.7%
CCN(CC)CC(=O)Nc1c(C)cccc1C,Potency,[1],inactive
same,Potency,[2],inactive
CCOC(=O)c1ccc(NC(=O)CN2CCCCC2)cc1,Potency,[1],inactive
same,"activity change, negative = inhibition",[2],-7.85%
Cc1ncc(COP(=O)(O)O)c(C=O)c1O,Potency,[1],inactive
same,"activity change, negative = inhibition",[2],-19%
CO[C@]1(NC(=O)CSC(F)F)C(=O)N2C(C(=O)O)=C(CSc3nnnn3CCO)CO[C@H]21,Potency,[1],inactive
same,Potency,[2],inactive
CC1(C)O[C@@H]2C[C@H]3[C@@H]4C[C@H](F)C5=CC(=O)C=C[C@]5(C)[C@H]4[C@@H](O)C[C@]3(C)[C@]2(C(=O)CO)O1,Potency,[1],inactive
same,"activity change, negative = inhibition",[2],12.8% and -23.3%
Brc1c(NC2=NCCN2)ccc2nccnc12,Potency,[1],inactive
same,Potency,[2],inactive
CN(C)[C@@H](CCOc1cccc2ccccc12)c1ccccc1,Potency,[1],inactive
same,Potency,[2],10 µM (active)
Cc1ccc(C(=O)Nc2ccc(S(=O)(=O)O)c3cc(S(=O)(=O)O)cc(S(=O)(=O)O)c23)cc1NC(=O)c1cccc(NC(=O)Nc2cccc(C(=O)Nc3cc(C(=O)Nc4ccc(S(=O)(=O)O)c5cc(S(=O)(=O)O)cc(S(=O)(=O)O)c45)ccc3C)c2)c1,Potency,[1],inactive
same,"activity change, negative = inhibition",[2],-17.2% [at 27.1 µM]
CCN(CC)C(=O)Nc1ccc(OCC(O)CNC(C)(C)C)c(C(C)=O)c1 (stereo not given),Potency,[1],inactive
same,"activity change, negative = inhibition",[2],-2.7%
C=CCCCCCCCCC(=O)O,Potency,[1],inactive
same,Potency,[2],inactive
CCOc1ccc(C(=O)OCCN(CC)CC)cc1,Potency,[1],inactive
same,"activity change, negative = inhibition",[2],-1.6%
CCN1CCCC(OC(=O)C(c2ccccc2)c2ccccc2)C1 (stereo not given),Potency,[1],inactive
same,"activity change, negative = inhibition",[2],-0.255%
C/C(=N/NC(=O)c1ccncc1)C(=O)O,Potency,[1],inactive
same,"activity change, negative = inhibition",[2],-2.02%
CN1CCN(CCCN2c3ccccc3Sc3ccc(S(=O)(=O)N(C)C)cc32)CC1,Potency,[1],inactive
same,Potency,[2],25.1 µM (active)
CC(C(=O)O)c1ccc2c(c1)Cc1cccnc1O2 (stereo not given),Potency,[1],inactive
same,"activity change, negative = inhibition",[2],-13.6%
CC(=O)O[C@]1(C(C)=O)CC[C@H]2[C@@H]3C=C(Cl)C4=CC(=O)CC[C@]4(C)[C@H]3CC[C@@]21C,Potency,[1],inactive
same,"activity change, negative = inhibition",[2],-27.6%
NC(=O)CC[C@@H](N)C(=O)O,Potency,[1],inactive
same,"activity change, negative = inhibition",[2],-8.52%
C#CCN(C)Cc1ccccc1,Potency,[1],inactive
same,Potency,[2],inactive
CC(C)C[C@@H](N)C(=O)O,Potency,[1],inactive
same,"activity change, negative = inhibition",[2],3.85% [at 27.1 µM]
CC(CNC1CCCCC1)OC(=O)c1ccccc1 (stereo not given),Potency,[1],inactive
same,Potency,[2],inactive
C[C@@H]1CCC[C@H](C)N1CCCC(O)(c1ccccc1)c1ccccn1 (stereo not given in full),Potency,[1],inactive
same,"activity change, negative = inhibition",[2],-1.1%
CN1CCC(=C2c3ccccc3CC(=O)c3sccc32)CC1,Potency,[1],inactive
same,"activity change, negative = inhibition",[2],-26%
COC(=O)C1=C(C)NC(COC(N)=O)=C(C(=O)OC(C)C)C1c1cccc(Cl)c1Cl (stereo not given),Potency,[1],inactive
same,"activity change, negative = inhibition",[2],-3.4%
C[C@H]1COc2c(C3(N)CC3)c(F)cc3c(=O)c(C(=O)O)cn1c23,Potency,[1],inactive
same,"activity change, negative = inhibition",[2],-12.8%
CCn1c(=O)c2c(nc(C=Cc3ccc(OC)c(OC)c3)n2C)n(CC)c1=O,Potency,[1],inactive
same,Potency,[2],inactive
CC(=O)[C@H]1CC[C@H]2[C@@H]3CC=C4C[C@@H](O)CC[C@]4(C)[C@H]3CC[C@]12C,Potency,[1],inactive
same,Potency,[2],inactive
CCOCCOC(=O)/C=C/c1ccc(OC)cc1,Potency,[1],inactive
same,Potency,[2],inactive
O=C(CCCN1CC=C(n2c(=O)[nH]c3ccccc32)CC1)c1ccc(F)cc1,Potency,[1],inactive
same,Potency,[2],inactive
NCC1CCC(C(=O)Oc2ccc(CCC(=O)O)cc2)CC1 (stereo not given),Potency,[1],inactive
same,Potency,[2],inactive
N[C@H]1CN(c2c(F)cc3c(=O)c(C(=O)O)cn(C4C[C@@H]4F)c3c2Cl)CC12CC2 (stereo not given in full),Potency,[1],inactive
same,"activity change, negative = inhibition",[2],-17.4%
Nc1nc2ncc(CNc3ccc(C(=O)N[C@@H](CCC(=O)O)C(=O)O)cc3)nc2c(=O)[nH]1,Potency,[1],inactive
same,Potency,[2],inactive
CC(C)NCC(O)COc1ccc(COCCOC(C)C)cc1 (stereo not given),Potency,[1],inactive
same,Potency,[2],inactive
CC(O)COc1ccccc1 (stereo not given),Potency,[1],inactive
same,Potency,[2],inactive
Cc1c(C(=O)NN2CCCCC2)nn(-c2ccc(Cl)cc2Cl)c1-c1ccc(Cl)cc1,Potency,[1],inactive
same,"activity change, negative = inhibition",[2],-26.4%
CCN1CCN(c2cc(-c3ccc(F)cc3)c3c(n2)CCCCCC3)CC1,Potency,[1],inactive
same,Potency,[2],inactive
CCCCCC1Nc2cc(C(F)(F)F)c(S(N)(=O)=O)cc2S(=O)(=O)N1 (stereo not given),Potency,[1],inactive
same,Potency,[2],inactive
CC1(C)O[C@@H]2C[C@H]3[C@@H]4C[C@H](F)C5=CC(=O)CC[C@]5(C)[C@H]4[C@@H](O)C[C@]3(C)[C@]2(C(=O)CO)O1,Potency,[1],inactive
same,Potency,[2],inactive
COc1cc(NS(=O)(=O)c2ccc(N)cc2)nc(OC)n1,Potency,[1],inactive
same,"activity change, negative = inhibition",[2],2.7%
O=C(O)CNC(=O)c1ccccc1I,Potency,[1],inactive
same,"activity change, negative = inhibition",[2],-21.9%
N[C@@H](CSCCCO)C(=O)O,Potency,[1],inactive
same,Potency,[2],inactive
CN1CCOC(c2ccccc2)c2ccccc2C1 (stereo not given),Potency,[1],inactive
same,Potency,[2],inactive
Cc1ccc(Nc2c(F)cccc2Cl)c(CC(=O)O)c1,Potency,[1],inactive
same,Potency,[2],inactive
CC(=O)OCC(=O)[C@@]1(O)CCC2C3CCC4=CC(=O)CC[C@]4(C)C3[C@@H](O)C[C@@]21C (stereo not given in full),Potency,[1],inactive
same,Potency,[2],inactive
CCOc1ccc(NC(C)=O)cc1,Potency,[1],inactive
same,Potency,[2],inactive
NS(=O)(=O)c1cc2c(cc1Cl)NCNS2(=O)=O,Potency,[1],inactive
same,Potency,[2],inactive
CC1(C)OC[C@@H](COC(=O)CCc2ccc(OC[C@@H](O)CNCCNC(=O)N3CCOCC3)cc2)O1,Potency,[1],inactive
same,"activity change, negative = inhibition",[2],-4.74%
CC[N+](CC)(CC(=O)Nc1c(C)cccc1C)Cc1ccccc1,Potency,[1],inactive
same,Potency,[2],inactive
CCCOc1ccc(C(=O)OCCN(CC)CC)cc1N,Potency,[1],inactive
same,"activity change, negative = inhibition",[2],2.8% and -24.9%
CN1[C@@H]2CC[C@H]1CC(NC(=O)n1c(=O)[nH]c3ccccc31)C2 (stereo not given in full),Potency,[1],inactive
same,Potency,[2],inactive
Cc1nnc(C(=O)NC(C)(C)c2nc(C(=O)NCc3ccc(F)cc3)c(O)c(=O)n2C)o1,Potency,[1],inactive
same,"activity change, negative = inhibition",[2],-86.5% and -69.6%
CN(C)CCOC(c1ccccc1)c1ccccc1,Potency,[1],inactive
same,"activity change, negative = inhibition",[2],-13.9%
Cc1ccc(=O)n(-c2ccccc2)c1,Potency,[1],inactive
same,Potency,[2],inactive
CC1(C)[C@@H]2CC[C@@]1(C)C(=O)C2,Potency,[1],inactive
same,Potency,[2],inactive
CCCCOc1ccc(OCCCN2CCOCC2)cc1,Potency,[1],inactive
same,Potency,[2],inactive
O=C(O)c1ccc(OCCCOc2ccc(C(=O)O)cc2)cc1,Potency,[1],inactive
same,"activity change, negative = inhibition",[2],-2.21%
COc1ccc(CN(CCN(C)C)c2ccccn2)cc1,Potency,[1],inactive
same,"activity change, negative = inhibition",[2],-6.08%
CCN(CC)C(=O)c1cccc(C)c1,Potency,[1],inactive
same,Potency,[2],inactive
CCOC(=O)c1c(N)sc2c1CCN(Cc1ccccc1)C2,Potency,[1],inactive
same,Potency,[2],inactive
N=C(N)c1ccc(OCCCOc2ccc(C(=N)N)cc2)cc1,Potency,[1],inactive
same,"activity change, negative = inhibition",[2],-8.76%
CC(=O)Oc1ccc2c(c1)CC[C@@H]1[C@@H]2CC[C@]2(C)[C@@H](O)CC[C@@H]12,Potency,[1],inactive
same,"activity change, negative = inhibition",[2],-11%
Nc1ccc(S(=O)(=O)Nc2cnc3ccccc3n2)cc1,Potency,[1],inactive
same,Potency,[2],inactive
CCC(=O)c1ccc(O)cc1,Potency,[1],inactive
same,Potency,[2],inactive
